According to PubChem BioAssay (NCATS):
Records with an inconclusive call do not appear. Activity calls are given as the source filed them. Calls follow the shape of the dose curve; as a rule, active = well fitted curve in the direction sought with a large enough effect; inconclusive = small, poorly fitted or top-dose-only effect, or another doubt; inactive = no such curve, though single readings can be large; an effect the other way counts as inactive or inconclusive.

Tested on: not listed separately
Assay: Cellular Toxicity (caspase-3) MRC-5 (AID 659); also: potency is read from the fitted curve at half-maximal effect;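 as to caspase-3 activation: 0% = DMSO basal and 100% = 10 µM staurosporine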
Conditions: MRC-5 cells, luminescence; Potency: caspase-3 activation; series mostly up to 91.7 µM; caspase-3 activation: at the top concentration
Procedure, shortened: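 Concentration-dependent caspase 3/7 activation is measured in human normal lung fibroblasts (MRC-5) following 16-hour treatment. AC50 values come from standard Hill-equation modeling of luminescence normalized to DMSO and 10 uM staurosporine.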

SMILES	Potency	caspase-3 activation
COc1cccc2c1C(=O)c1c(O)c3c(c(O)c1C2=O)C[C@@](O)(C(C)=O)C[C@@H]3O[C@H]1C[C@H](N)[C@H](O)[C@H](C)O1	31.6 µM (active)	
NC(=NCCCCCCN=C(N)/N=C(\N)Nc1ccc(Cl)cc1)/N=C(\N)Nc1ccc(Cl)cc1		3.99% (inactive)
Oc1ccc(O)cc1		0.333% (inactive)
C=C(CC)C(=O)c1ccc(OCC(=O)O)c(Cl)c1Cl		-2.57% (inactive)
Oc1ccc(Cl)cc1Sc1cc(Cl)ccc1O		14.1% (inactive)

Tested on: not listed separately
Assay: Cellular Toxicity (caspase-3) Mesangial (AID 660);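 also: combined caspase 3 and 7 activity read by Caspase-Glo luminescence; cells exposed to compound for 16 h before the caspase read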
Conditions: mesangial cells, normalized: DMSO 0%, 100 µM tamoxifen 100%; series mostly up to 91.7 µM; caspase-3 activation: at the top concentration
Procedure, shortened: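 Human renal glomerular mesangial cells, 1000/well, 5 h at 37 C before 16 h compound treatment. Caspase-Glo 3/7 luminescence after 20 min; normalized to DMSO and 100 uM tamoxifen, AC50 from Hill fit.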

SMILES	caspase-3 activation
NC(=NCCCCCCN=C(N)/N=C(\N)Nc1ccc(Cl)cc1)/N=C(\N)Nc1ccc(Cl)cc1	-0.366% (inactive)
Oc1ccc(O)cc1	-3.77% (inactive)
C=C(CC)C(=O)c1ccc(OCC(=O)O)c(Cl)c1Cl	-1.02% (inactive)
Oc1ccc(Cl)cc1Sc1cc(Cl)ccc1O	1.64% (inactive)

Tested on: not listed separately
Assay: Cellular Toxicity (caspase-3) SK-N-SH (AID 661); also: potency is read from the fitted curve at half-maximal effect;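 as to caspase-3 activation: 0% = DMSO basal and 100% = 10 µM staurosporine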
Conditions: SK-N-SH caspase-3 activation, qHTS; series mostly up to 91.7 µM; caspase-3 activation: at the top concentration
Procedure, shortened: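 Human SK-N-SH neuroblastoma cells, 1500/well, were exposed to compounds for 16 hours at 37 °C. Caspase-Glo 3/7 luminescence was normalized to DMSO (basal) and 10 uM staurosporine (100%), and AC50 came from a Hill fit.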

SMILES	Potency	caspase-3 activation
COc1cccc2c1C(=O)c1c(O)c3c(c(O)c1C2=O)C[C@@](O)(C(C)=O)C[C@@H]3O[C@H]1C[C@H](N)[C@H](O)[C@H](C)O1	0.126 µM (active)	
NC(=NCCCCCCN=C(N)/N=C(\N)Nc1ccc(Cl)cc1)/N=C(\N)Nc1ccc(Cl)cc1		14.7% (inactive)
Oc1ccc(O)cc1		-6.94% (inactive)
C=C(CC)C(=O)c1ccc(OCC(=O)O)c(Cl)c1Cl		5.39% (inactive)
Oc1ccc(Cl)cc1Sc1cc(Cl)ccc1O		5.68% (inactive)

Tested on: not listed separately
Assay: Cellular Toxicity (caspase-3) H-4-II-E (AID 663); also: potency is read from the fitted curve at half-maximal effect;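 as to caspase-3 activation: cells exposed to compound for 16 hr before readout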
Conditions: H-4-II-E rat hepatoma; Potency: caspase-3 activation; series mostly up to 92.2 µM; caspase-3 activation: at the top concentration
Procedure, shortened: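 Apoptosis induction is scored as increased luminescence from caspase 3/7 substrate cleavage in rat hepatoma H-4-II-E cells exposed to compound for 16 hr. Activity is scaled between DMSO and 100 uM tamoxifen.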

SMILES	Potency	caspase-3 activation
COc1cccc2c1C(=O)c1c(O)c3c(c(O)c1C2=O)C[C@@](O)(C(C)=O)C[C@@H]3O[C@H]1C[C@H](N)[C@H](O)[C@H](C)O1	12.6 µM (active)	
NC(=NCCCCCCN=C(N)/N=C(\N)Nc1ccc(Cl)cc1)/N=C(\N)Nc1ccc(Cl)cc1		9.87% (inactive)
C=C(CC)C(=O)c1ccc(OCC(=O)O)c(Cl)c1Cl		1.73% (inactive)
Oc1ccc(Cl)cc1Sc1cc(Cl)ccc1O		16% (inactive)

Tested on: not listed separately
Assay: Cellular Toxicity (caspase-3) Hek293 (AID 664);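 also: cells exposed to compound for 16 h at 37 °C before readout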
Conditions: HEK293 caspase-3 activation, DMSO = 0%, 100 µM tamoxifen = 100%; series mostly up to 92.2 µM; caspase-3 activation: at the top concentration
Procedure, shortened: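 HEK293 cells in complete medium treated 16 h at 37 °C, then Caspase-Glo 3/7 luminescence read after 20 min at room temperature. Normalized to DMSO and 100 uM tamoxifen; AC50 from Hill fit of concentration-response.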

SMILES	caspase-3 activation
NC(=NCCCCCCN=C(N)/N=C(\N)Nc1ccc(Cl)cc1)/N=C(\N)Nc1ccc(Cl)cc1	-8.71% (inactive)
Oc1ccc(O)cc1	-8.91% (inactive)
C=C(CC)C(=O)c1ccc(OCC(=O)O)c(Cl)c1Cl	-3.2% (inactive)
Oc1ccc(Cl)cc1Sc1cc(Cl)ccc1O	3.15% (inactive)

Tested on: not listed separately
Assay: Cellular Toxicity (caspase-3) N2a (AID 665);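 also: compound exposure lasted 16 h at 37 °C before readout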; also: potency is read from the fitted curve at half-maximal effect
Conditions: N2a cells, luminescence; Potency: caspase-3 activation; series mostly up to 92.2 µM; caspase-3 activation: at the top concentration
Procedure, shortened: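 Mouse N2a neuroblastoma cells, 1500 per well, treated 16 h at 37 °C in complete medium; caspase-3/7 activity by Caspase-Glo luminescence after 1 h. Normalized to DMSO and 10 uM staurosporine; AC50 from Hill fits.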

SMILES	Potency	caspase-3 activation
COc1cccc2c1C(=O)c1c(O)c3c(c(O)c1C2=O)C[C@@](O)(C(C)=O)C[C@@H]3O[C@H]1C[C@H](N)[C@H](O)[C@H](C)O1	3.98 µM (active)	
NC(=NCCCCCCN=C(N)/N=C(\N)Nc1ccc(Cl)cc1)/N=C(\N)Nc1ccc(Cl)cc1		-6.01% (inactive)
Oc1ccc(O)cc1		-17.4% (inactive)
C=C(CC)C(=O)c1ccc(OCC(=O)O)c(Cl)c1Cl		-12.3% (inactive)
Oc1ccc(Cl)cc1Sc1cc(Cl)ccc1O		0.088% (inactive)

Tested on: not listed separately
Assay: Cellular Toxicity (caspase-3) NIH 3T3 (AID 666);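 also: caspase signal read after 16 h compound exposure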; also: potency is read from the fitted curve at half-maximal effect;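 as to caspase-3 activation: 0% = DMSO basal and 100% = 100 µM tamoxifen stimulation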
Conditions: NIH 3T3 caspase-3 activation, apoptosis/toxicity; series mostly up to 92.2 µM; caspase-3 activation: at the top concentration
Procedure, shortened: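 Mouse NIH 3T3 fibroblasts (1000/well) treated 16 h at 37 C; caspase-3/7 activity measured by Caspase-Glo 3/7 luminescence after 20 min. Normalized to DMSO and 100 uM tamoxifen; AC50 from Hill fits.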

SMILES	Potency	caspase-3 activation
COc1cccc2c1C(=O)c1c(O)c3c(c(O)c1C2=O)C[C@@](O)(C(C)=O)C[C@@H]3O[C@H]1C[C@H](N)[C@H](O)[C@H](C)O1	31.6 µM (active)	
NC(=NCCCCCCN=C(N)/N=C(\N)Nc1ccc(Cl)cc1)/N=C(\N)Nc1ccc(Cl)cc1		2.71% (inactive)
C=C(CC)C(=O)c1ccc(OCC(=O)O)c(Cl)c1Cl		-8.58% (inactive)
Oc1ccc(Cl)cc1Sc1cc(Cl)ccc1O		2.97% (inactive)

Tested on: not listed separately
Assay: Cellular Toxicity (caspase-3) Renal Proximal Tubule (AID 667);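 also: cells exposed to compound for 16 hours at 37 °C before detection; 0% = DMSO basal and 100% = 10 µM staurosporine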
Conditions: renal proximal tubule cells, primary cells freshly taken from rat, solvent-only wells 0%, staurosporine 100%; series mostly up to 91.7 µM; caspase-3 activation: at the top concentration
Procedure, shortened: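 AC50 derived by standard Hill fit of concentration-response data, normalized between DMSO basal and 10 uM staurosporine as 100% stimulation. Cells: primary rat kidney proximal tubule, 16 h treatment at 37 °C.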

SMILES	caspase-3 activation
NC(=NCCCCCCN=C(N)/N=C(\N)Nc1ccc(Cl)cc1)/N=C(\N)Nc1ccc(Cl)cc1	-1.8% (inactive)
Oc1ccc(O)cc1	-5.9% (inactive)
C=C(CC)C(=O)c1ccc(OCC(=O)O)c(Cl)c1Cl	-5.48% (inactive)
Oc1ccc(Cl)cc1Sc1cc(Cl)ccc1O	-0.754% (inactive)

Molecular target: Guanine nucleotide-binding protein G(i) subunit alpha-1 (Homo sapiens) (UniProt P63096)
Sequence (P63096 whole entry, looked up): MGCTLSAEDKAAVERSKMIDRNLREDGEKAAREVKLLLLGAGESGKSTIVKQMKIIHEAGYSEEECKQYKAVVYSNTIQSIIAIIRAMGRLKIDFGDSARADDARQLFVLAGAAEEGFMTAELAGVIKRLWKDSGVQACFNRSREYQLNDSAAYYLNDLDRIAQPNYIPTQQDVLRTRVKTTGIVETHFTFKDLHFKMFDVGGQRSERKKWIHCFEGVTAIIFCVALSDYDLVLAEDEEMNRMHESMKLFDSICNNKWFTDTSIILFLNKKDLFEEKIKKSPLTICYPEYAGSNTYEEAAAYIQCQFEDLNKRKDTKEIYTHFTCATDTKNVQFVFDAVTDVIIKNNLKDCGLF
Assay: qHTS Assay for Inhibitors of RGS12 GoLoco Motif Activity (Green Fluorophore) (AID 879);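 also: 0% = labeled peptide with Gαi1 and full inhibition = labeled peptide alone without protein; negative values mean loss of peptide binding seen as reduced polarization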
Conditions: Galphai1/FITC-RGS12 GoLoco peptide, fluorescence polarization; series mostly up to 57.1 µM; activity, negative = inhibition: at the top concentration
Procedure, shortened: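 Fluorescence polarization assay: 50 nM Gαi1 with 10 nM FITC-labeled RGS12 GoLoco peptide in 10 mM Tris pH 7.5, 150 mM NaCl, 0.1 mM GDP, 0.05% NP40, 10 min at room temperature with compound.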

SMILES	activity, negative = inhibition	outcome
N[C@@H](Cc1cnc[nH]1)C(=O)O	6.07% (inactive)	
CC(C)NC[C@@H](O)COc1cccc2ccccc12		inactive
C[N+]1(CCCCC[N+]2(C)CCCC2)CCCC1	-8.86% (inactive)	
Nc1cc(Cl)c(NC2=NCCN2)c(Cl)c1	4.65% (inactive)	
C[C@@H]1C(=O)NC2=Nc3cccc(Cl)c3CN21	-1.48% (inactive)	
COc1cc(NS(C)(=O)=O)ccc1Nc1c2ccccc2nc2ccccc12	-22.6% (inactive)	
CCCn1c(=O)[nH]c(=O)c2[nH]cnc21	-4.05% (inactive)	
O=C(O)c1cc2cc(Cc3cccnc3)ccc2o1	-19.4% (inactive)	
CC(C)COC(=O)OCN1C(=O)CN(CCN2CC(=O)N(COC(=O)OCC(C)C)C(=O)C2)CC1=O	-19.1% (inactive)	
Oc1cc(O)c2c(c1)O[C@H](c1ccc(O)c(O)c1)[C@H](O)C2	-14.3% (inactive)	
Oc1ccc(O)cc1	-19% (inactive)	
CNCCC=C1c2ccccc2CCc2ccccc21	-9.4% (inactive)	
C1CCc2nnnn2CC1	-1.7% (inactive)	
O=C1CCC(c2ccc(-n3ccnc3)cc2)=NN1	-4.27% (inactive)	
CN1[C@@H]2CC[C@H]1CC(OC(=O)c1c[nH]c3ccccc13)C2 (some centres not stated)	6.58% (inactive)	

Molecular target: Cytochrome P450 2C9 (Homo sapiens) (UniProt P11712)
Sequence (P11712 whole entry, looked up): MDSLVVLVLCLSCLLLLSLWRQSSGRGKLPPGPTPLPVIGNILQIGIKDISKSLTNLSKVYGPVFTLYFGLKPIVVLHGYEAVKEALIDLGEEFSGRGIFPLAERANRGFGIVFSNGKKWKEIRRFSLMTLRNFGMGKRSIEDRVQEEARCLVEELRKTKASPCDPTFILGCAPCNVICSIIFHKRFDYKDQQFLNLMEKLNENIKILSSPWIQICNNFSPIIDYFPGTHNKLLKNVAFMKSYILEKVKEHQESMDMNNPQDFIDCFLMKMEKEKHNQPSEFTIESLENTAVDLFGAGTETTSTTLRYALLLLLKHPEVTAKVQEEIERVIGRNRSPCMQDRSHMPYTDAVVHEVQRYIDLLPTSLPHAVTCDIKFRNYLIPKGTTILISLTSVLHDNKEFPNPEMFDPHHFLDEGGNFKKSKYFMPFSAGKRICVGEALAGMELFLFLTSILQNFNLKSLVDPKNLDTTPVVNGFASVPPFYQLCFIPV
Assay: qHTS Assay for Inhibitors and Substrates of Cytochrome P450 2C9 (AID 883); also: nearly all actives have a fitted effect of over 60% in size; also: potency is read from the fitted curve at half-maximal effect; as to activity change, negative = inhibition: % is scaled to controls: 0 for no effect and ±100 for the full control effect
Conditions: recombinant CYP2C9, luciferin-H luminescence, 60 min; series mostly up to 57.1 µM; activity change, negative = inhibition: at the top concentration
Procedure, shortened: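 Inhibition of CYP2C9 is scored as loss of luminescence, with 57uM sulphaphenazole defining 100% inhibition. Substrate Luciferin-H is used at 100uM, equal to its KM; enzyme at 10nM in 25mM KPO4, 60 min at 37C with NADPH regeneration.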

SMILES	activity change, negative = inhibition	Potency
COc1cc(NS(C)(=O)=O)ccc1Nc1c2ccccc2nc2ccccc12	101% (inactive)	
CCCn1c(=O)[nH]c(=O)c2[nH]cnc21	1.84% (inactive)	
Cc1ccnc(NS(=O)(=O)c2ccc(N)cc2)n1	36.2% [at 25.6 µM] (inactive)	
Oc1ccc(O)cc1	-18% (inactive)	
COc1c(C)c2c(c(O)c1C/C=C(\C)CCC(=O)O)C(=O)OC2	4.99% (inactive)	
C=C(CC)C(=O)c1ccc(OCC(=O)O)c(Cl)c1Cl		0.631 µM (active)
CNCCC=C1c2ccccc2CCc2ccccc21	-6.44% [at 11.4 µM] (inactive)	
